# From PubChem BioAssay
# CBFb-RUNX1 inh – inhibitors of human CBF-beta and RUNX1 interaction. Q01196+Q13951. AlphaScreen CBFb-His/RUNX1-biotin binding, biochemical. Potency, µM (highest dose often 59.8 µM), most hits filed as inhibitors. 230,000 tested, under 10 active; active = well fitted curve in the direction sought with a large enough effect; inconclusive = small, poorly fitted or top-dose-only effect, or another doubt; inactive = no such curve, though single readings can be large; an effect the other way counts as inactive or inconclusive
#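 Read-out: AlphaScreen. Format: His-CBF-beta with biotinylated RUNX1 (30 nM each) preincubated 20 min, compound 15 min, Ni-chelate plus streptavidin beads 90 min; room temperature throughout.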
# ALDH1A1 block – inhibitors of human aldehyde dehydrogenase 1A1. P00352. Purified ALDH1A1, NADH fluorescence, propionaldehyde substrate. Potency, µM (titrated, usually from 75.3 µM), usual class: inhibitors. hit rate 7.3% among 220,000
# Target sequence (P00352 whole entry, looked up): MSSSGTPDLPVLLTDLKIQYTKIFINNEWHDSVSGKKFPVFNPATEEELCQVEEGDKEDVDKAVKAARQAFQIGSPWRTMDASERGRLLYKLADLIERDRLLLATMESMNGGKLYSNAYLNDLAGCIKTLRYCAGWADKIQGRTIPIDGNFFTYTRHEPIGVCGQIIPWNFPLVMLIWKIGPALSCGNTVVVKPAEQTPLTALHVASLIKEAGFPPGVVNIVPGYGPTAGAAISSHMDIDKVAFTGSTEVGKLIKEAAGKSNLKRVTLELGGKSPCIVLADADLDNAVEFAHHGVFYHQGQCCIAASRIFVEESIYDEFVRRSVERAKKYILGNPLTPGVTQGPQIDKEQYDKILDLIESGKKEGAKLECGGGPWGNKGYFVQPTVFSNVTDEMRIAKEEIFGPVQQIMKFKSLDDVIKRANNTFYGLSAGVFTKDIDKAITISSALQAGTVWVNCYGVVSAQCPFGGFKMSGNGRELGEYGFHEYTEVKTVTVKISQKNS
# KDM4E inh – inhibitors of human JMJD2E histone demethylase; hit rate 1.6% among 230,000; AID 2147; JMJD2E catalytic domain, FDH-coupled NADH fluorescence (FDH is formaldehyde dehydrogenase); B2RXH2; Potency, µM (highest dose often 57.1 µM), usual class: inhibitors; also: nearly all actives have a fitted effect of over 50% in size
# HPGD inh – blocks human HPGD enzyme activity; Potency, µM, most hits filed as inhibitors; P15428; purified HPGD, NADH fluorescence kinetic, PGE2 substrate; hit rate 4.3% among 150,000
#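 NADH formation kinetics: reaction with 30 uM PGE2 and 1 mM NAD+ (final), 20 nM enzyme, Tris-HCl pH 8 with Tween 20, after 15 min compound preincubation at room temperature. Fluorescence change, last versus first of five reads.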
# HTT cytoprotect – protects HTT-Q103 PC12 cells, measured by ATP | PC12 HTT-Q103 induced, cytoprotection, ATP luminescence, 40 h | Potency, µM (highest dose often 56.4 µM), usual class: activators | hit rate 0.14% among 230,000 | AID 1471; active = well fitted curve in the direction sought with a large enough effect; inconclusive = small, poorly fitted or top-dose-only effect, or another doubt; inactive = no such curve, though single readings can be large; an effect the other way counts as inactive or inconclusive; also: nearly all actives have a fitted effect of over 45% in size
#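 Cells were plated at 1500 per well in phenol red-free DMEM with 5% equine and 5% calf serum. Tebufenozide (100 nM final) and compounds were added, then ATPlite reagent, and luminescence was read.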
# HTT aggregate – inhibitors of mutant huntingtin aggregate formation in PC12 cells. PC12 HttQ103-GFP aggregates, Acumen cytometry, 40 h. hit rate 1.1% among 220,000. Potency, µM (titrated, usually from 46.1 µM), most hits filed as inhibitors; active = well fitted curve in the direction sought with a large enough effect; inconclusive = small, poorly fitted or top-dose-only effect, or another doubt; inactive = no such curve, though single readings can be large; an effect the other way counts as inactive or inconclusive; also: nearly all actives have a fitted effect of over 60% in size
#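 Ecdysone-promoter PC12 model expressing HTT exon 1 Q103 fused to GFP, induced by tebufenozide at 100 nM final. Compounds titrated; aggregates sized 1–25 µm scored on a 488 nm laser cytometer.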
# Numbers stand for hits; 0 = inactive; ? = inconclusive; - = not tested or not shown; [ ] = dose if it differs, or a comment. A selection: hits, their analogues and other compounds. The true share with any hit is near 9.8%. Unless noted, calls follow the shape of the dose curve; as a rule, active = well fitted inhibition curve with a large enough effect (not every such curve was filed as active); inconclusive = small, poorly fitted or top-dose-only effect, or another doubt; inactive = no such curve, though single readings can be large or run the other way.
SMILES,CBFb-RUNX1 inh,ALDH1A1 block,KDM4E inh,HPGD inh,HTT cytoprotect,HTT aggregate
O=C(NNS(=O)(=O)c1ccccc1Cl)c1nn(-c2ccc(F)cc2)ccc1=O,0,0,0,-,0[10 µM],0[9.22 µM]
CCOc1ccc(Cc2n[nH]c(=S)n2N)cc1,0,?,0,?,0[10 µM],0
CCCCN(CC)S(=O)(=O)c1ccc2c(c1)n(C)c(=O)c(=O)n2C,0,-,?,-,0[10 µM],0[9.22 µM]
O=C(NCc1ccccc1)c1ccc(C2SCC(=O)N2Cc2ccccc2)cc1 (stereo not drawn),0,0,0,10µM,0[10 µM],0
CCC(Oc1ccccc1)C(=O)Nc1ccccn1 (stereo not drawn),0,2.8µM,0,0,0,0
COc1ccc(N2C(=O)[C@H]3CCC=C[C@H]3[C@@H]2c2ccccc2Br)cc1,0,7.08µM,-,0,0,-
Cc1ccc(S/C=C\C(=O)c2ccccc2)cc1,0,20µM,0,0,0,0
Cc1ccccc1OCc1nc2ccccc2c(=O)n1/N=C/c1ccco1,0,?,0,0,0[10 µM],22µM
O=C(/C=C\c1ccc(-c2ccccc2)o1)c1ccccc1,0,3.98µM,0,?,0[10 µM],0
O=C(/C=C/c1c(Cl)nc2ccccn12)N1CCN(c2ccccc2F)CC1,0,0,?,-,0,0
O=C(Nc1ncn[nH]1)c1cc(S(=O)(=O)Nc2cccc(C(F)(F)F)c2)ccc1Cl,0,0,0,-,0,0
O=C(Nc1ccc(-c2noc(-c3cccs3)n2)cc1)c1cccnc1,?,0,0,0,0[10 µM],0
CCn1c(CSc2nc3ccccc3s2)n[nH]c1=S,0,?,0,?,0,0[9.22 µM]
O=[N+]([O-])c1ccc(NC(=S)NCCc2ccccc2)cc1,0,?,0,0,?,?
S=c1nc(C2CCCCC2)[nH]c2ccccc12,0,0,0,-,0[10 µM],0[9.22 µM]
CC(C)C[C@H](N)c1nnc(S(=O)(=O)Cc2cccc(F)c2)o1,0,13µM,0,0,0[0.074 µM],?
COc1cc(C(=O)N2CCN(C(=O)c3ccco3)CC2)c([N+](=O)[O-])cc1OC,0,0,0,-,0,0
CCN(CC)CC(=O)NCc1cc(-c2ccc(OC)cc2)no1,0,0,0,1.3µM,0,0
C=CSc1sc(Cl)c(N(CC)CC)c1[N+](=O)[O-],0,16µM,0,-,-,-
CCN(CC)S(=O)(=O)c1cccc(C(=O)OCC(=O)Nc2ccc3c(c2)c2ccccc2n3CC)c1,0,22µM,?,0,0[10 µM],0
Cc1nc2ccccc2n1-c1nc(-c2ccco2)cc(C(F)(F)F)n1,0,0,0,0,0,3.2µM
O=C1CC(NNc2ccccc2)C(=O)N1c1ccccc1 (stereo not drawn),0,18µM,0,0,0[10 µM],0
O=C(OC1Cc2c(O)cc(O)cc2OC1c1cc(O)c(O)c(O)c1-c1c(C2Oc3cc(O)cc(O)c3CC2O)cc(O)c(O)c1O)c1cc(O)c(O)c(O)c1 (stereo not drawn),-,0,8.9µM,0,-,-
C=CCN1C(=O)C(Cc2ccc(OC)cc2)S/C1=N/N=C/c1ccco1 (stereo not drawn),0,7.1µM,0,0,0[10 µM],0
Cn1nc(C(C)(C)C)cc1C(=O)Nc1nc2c(s1)C(=O)CC(C)(C)C2,0,14µM,0,0,0[10 µM],0
SMILES,CBFb-RUNX1 inh,ALDH1A1 block,KDM4E inh,HPGD inh,HTT cytoprotect,HTT aggregate
CSc1ccccc1C(=O)C1CCCN(C(=O)c2csnn2)C1 (stereo not drawn),0,0,0,-,0[10 µM],0[9.22 µM]
CC(NC(=S)Nc1ccccc1Cl)C(c1ccccc1)N1CCOCC1 (stereo not drawn),0,28.2µM,0,0,-,?
COc1ccc(CCN(/C=C2\Sc3ccccc3C2=O)C(C)=O)cc1OC,0,0,31.6µM,-,0[10 µM],0[9.22 µM]
Cc1ccccc1NCc1ccc(O)c2ncccc12,?,3.98µM,7.08µM,0,0[1.9 µM],?
COc1ccc(NC(=O)CN2CCN(c3nc(-c4ccc(F)cc4)cs3)CC2)c(OC)c1,0,0,0,-,0[10 µM],0[9.22 µM]
C=CCn1c(Cc2nc3ccccc3[nH]2)n[nH]c1=S,0,?,0,?,0[1.9 µM],0
Fc1ccc(/C=N/NC(=S)Nc2cccnc2)cc1F,0,?,0,-,0,0
CCc1ccc(CN2CCC(CO)(CC3CCCCO3)CC2)o1 (stereo not drawn),0,8.9µM,0,-,0[10 µM],0[9.22 µM]
O=C1NNC(=O)C2C3C=CC(C4CC34)C12 (stereo not drawn),0,25µM,0,0,0[10 µM],0
CN(Cc1ccccc1)C(=O)CCCn1c(=O)[nH]c2cc(Cl)ccc2c1=O,0,0,?,25µM,0,0[9.22 µM]
CCCCOc1ccc(OC(=O)Nc2cc(Cl)ccc2OC)cc1,0,-,0,-,0[10 µM],0[9.22 µM]
CCCC(=O)c1ccc(N2CCN(S(=O)(=O)c3ccccc3)CC2)c(F)c1,0,0,0,0,0,0
CN(C(=O)Nc1cnccc1C(F)(F)F)C1CCCCC1,0,-,0,-,0[10 µM],0[9.22 µM]
CN(Cc1ccccc1)C(=O)C1CCCN1S(=O)(=O)c1ccc2c(c1)n(C)c(=O)c(=O)n2C (stereo not drawn),0,?,?,-,0[10 µM],0[9.22 µM]
O=C(CC1CCS(=O)(=O)C1)Nc1ccc[nH]c1=O (stereo not drawn),0,25µM,0,0,0[10 µM],0
N[C@@]1(C(=O)O)CN[C@@H](C(=O)O)C1,0,0,-,-,0,-
CC1=NN(c2ccccc2)C(=O)/C1=C/c1c(O)n(-c2ccc(F)c(Cl)c2)[nH]c1=O,0,14.1µM,0,0,0[10 µM],0
NC(=S)N/N=C/c1cccc(O)c1O,-,0,35µM,-,-,-
C=CCc1cccc(C2Nc3ccccc3C(=O)N2O)c1O (stereo not drawn),0,0,?,7.08µM,0[10 µM],?
COCCNC(=O)c1onc(CSc2ccc(C(C)C)cc2)c1C(=O)O,0,0,0,16µM,0,0
Cc1ccc(C(=O)c2cc([N+](=O)[O-])ccc2N2CCOCC2)cc1C,0,32µM,0,0,0[10 µM],?
CCOC(=O)C(=Cc1ccc(F)cc1)C(=O)OCC,0,0,0,0,0,0
O=C1c2ccccc2C(=O)c2cc(NC(=O)C3CC3)ccc21,0,?,0,0,0[10 µM],0
O=C(CCNS(=O)(=O)c1ccc2c(c1)CCC(=O)N2)NCc1ccc2c(c1)OCO2,0,0,0,0,0,0
S=C([S-])NCCNC(=S)[S-].[Zn+2],?,11.2µM,-,10µM,?,-
Cc1nn(Cc2ccc([N+](=O)[O-])cc2)c(=O)n1-c1cccc(Cl)c1,0,0,0,-,0,0
S=c1[nH]nc(-c2ccccc2)n1/N=C/C=C/c1ccco1,0,?,0,11µM,0[10 µM],0
